Bioassay records: PubChem, National Center for Advancing Translational Sciences (NCATS)
An excerpt weighted towards active compounds, which were near 11% of everything screened.
HPGD inh: inhibitors of human 15-hydroxyprostaglandin dehydrogenase (HPGD) | P15428 | purified HPGD, NADH fluorescence kinetic, PGE2 substrate | Potency, µM, for inactives: top-dose activity change, negative = inhibition, hits mostly inhibitors | 4.3% of 150,000 active | AID 894; further: potency means the concentration at half of the fitted maximal effect
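20 nM HPGD preincubated 15 min at room temperature with compound in 50 mM Tris-HCl pH 8, 0.01% Tween 20. Started with 1 mM NAD+ and 30 uM prostaglandin E2; NADH fluorescence (360/450 nm) read 5 times over 30-s intervals, last minus first.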
IMPase cell inh: IMPase inhibition in cells | P97697 | AID 901 | inhibition (IP1 accumulation), % at 46.1 µM | CHO-M1 cells, IP1 accumulation, HTRF TR-FRET ratio | 120,000 tested, under 10 active; active means well fitted curve in the direction sought with a large enough effect in the signal ratio, not every such curve was filed as active; inconclusive means small, poorly fitted or top-dose-only effect, or a change in a side signal; inactive means no such curve, though single readings can be large or run the other way; the % refers to the signal ratio;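 further: cells stimulated with carbachol in lithium chloride buffer; plate controls were DMSO basal wells for no effect and reference inhibitor wells for full effect; higher means more IMPase inhibition seen as more IP1 and lower FRET ratio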
Target sequence (P97697 whole entry, looked up): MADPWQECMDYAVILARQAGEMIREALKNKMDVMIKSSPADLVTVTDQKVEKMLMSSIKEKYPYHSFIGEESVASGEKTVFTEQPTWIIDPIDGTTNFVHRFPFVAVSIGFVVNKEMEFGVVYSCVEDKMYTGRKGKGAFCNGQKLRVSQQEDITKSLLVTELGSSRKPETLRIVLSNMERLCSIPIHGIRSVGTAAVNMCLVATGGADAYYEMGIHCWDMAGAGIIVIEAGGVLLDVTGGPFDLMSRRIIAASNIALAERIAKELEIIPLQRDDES
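The IP-One HTRF competitive assay in carbachol-stimulated CHO-M1 cells quantifies cellular IP1. Compounds spanned up to 46 uM final, and activity is expressed as AC50 from concentration-response fits of the ratio and donor data.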
NPSR antag: antagonists of human neuropeptide S receptor cAMP signaling; Q6W5P4; 1% of 220,000 active; CHO-NPSR cells, cAMP TR-FRET, antagonist mode; Potency, µM (highest dose often 38.3 µM), inactives show at the highest dose activity change, negative = inhibition, most hits filed as inhibitors; active means well fitted curve in the direction sought with a large enough effect; inconclusive means small, poorly fitted or top-dose-only effect, or another doubt; inactive means no such curve, though single readings can be large; an effect the other way counts as inactive or inconclusive; further: potency means the concentration at half of the fitted maximal effect; nearly all actives have a fitted effect of over 50% in size
ALDH1A1 block: blocks purified human ALDH1A1 activity. P00352. Purified ALDH1A1, NADH fluorescence, propionaldehyde substrate. Potency, µM (series often up to 75.3 µM), without a hit: at the top dose activity, negative = inhibition, most hits filed as inhibitors. 7.3% of 220,000 active. AID 1030;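 further: potency means the concentration at half of the fitted maximal effect; plate controls were no enzyme wells and a reference inhibitor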
Target sequence (P00352 whole entry, looked up): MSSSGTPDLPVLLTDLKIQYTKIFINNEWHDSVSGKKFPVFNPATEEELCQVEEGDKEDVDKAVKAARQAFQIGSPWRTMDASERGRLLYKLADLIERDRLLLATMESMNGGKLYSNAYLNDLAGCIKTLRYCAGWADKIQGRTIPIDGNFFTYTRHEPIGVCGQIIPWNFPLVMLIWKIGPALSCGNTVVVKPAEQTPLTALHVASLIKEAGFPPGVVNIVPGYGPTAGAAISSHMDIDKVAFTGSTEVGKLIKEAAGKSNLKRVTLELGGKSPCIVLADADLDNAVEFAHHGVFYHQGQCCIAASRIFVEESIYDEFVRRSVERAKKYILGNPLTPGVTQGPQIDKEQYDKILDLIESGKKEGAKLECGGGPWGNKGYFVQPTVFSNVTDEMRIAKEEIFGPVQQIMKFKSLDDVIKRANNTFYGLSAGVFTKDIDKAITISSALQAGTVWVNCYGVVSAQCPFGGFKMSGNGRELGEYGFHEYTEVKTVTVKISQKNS
PNC inhibitor: blocks assembly of the perinucleolar compartment; activity change (PNC), negative = inhibition, % at 10 µM; PC3M PTB-GFP, PNC prevalence imaging, 16 h; hits give low values; 3.1% of 140,000 active;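 active means readout at or below -70, meaning at least 70% loss of cells showing the perinucleolar compartment, a nuclear body marking cancer cells; inconclusive means readout between -30 and a set limit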;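 further: plate controls were DMSO wells for no effect and camptothecin positive control wells for full effect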
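Read-out is percentage of cells bearing a perinucleolar compartment, from automated 20x imaging of fixed, Hoechst-stained PC3M PTB-GFP cells. Cells were seeded 4 h, then exposed 16 h to compound (23 nl of library stock) in duplicate plates.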
IMPase Li inh: IMPase inhibition in cells with lithium potentiation; CHO-M1 cells, IP1 TR-FRET (IP-One), carbachol + lithium; Potency, µM (highest dose often 59.4 µM), inactives show top-dose activity, negative = IMPase inhibition, actives largely listed as inhibitors; 0.35% of 210,000 active; AID 1457; active means well fitted curve in the direction sought with a large enough effect; inconclusive means small, poorly fitted or top-dose-only effect, or another doubt; inactive means no such curve, though single readings can be large; an effect the other way counts as inactive or inconclusive;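 further: IP1 builds up when IMPase is blocked and the TR-FRET signal falls; potency means the concentration at half of the fitted maximal effect; plate controls were basal vehicle for no effect and high inhibitor control for full effect; nearly all actives have a fitted effect of over 50% in size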
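Concentration–response in CHO-M1 cells, lithium-potentiated; 30 min at 37C. IP1 detected by competitive TR-FRET after 10 min lysis at RT. Hill-fitted AC50.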
* = called active by the depositor; ? = inconclusive; / = not tested or not shown; [ ] = another dose, or the depositor's remark. Unless noted, the call rests on the fitted dose curve; in most records, active means well fitted inhibition curve with a large enough effect (not every such curve was filed as active); inconclusive means small, poorly fitted or top-dose-only effect, or another doubt; inactive means no such curve, though single readings can be large or run the other way. Unless noted, on the % scale 0 is the no-effect control and ±100 the full control effect.

SMILES	HPGD inh	IMPase cell inh	NPSR antag	ALDH1A1 block	PNC inhibitor	IMPase Li inh
O=c1c(Cl)cc(Cl)nn1-c1ccccc1	-17%	/	-21%	32µM*	?	-11%
COc1ccc(CCN2C(=O)CC(NCc3ccc4c(c3)OCO4)C2=O)cc1OC (configuration not stated)	-8%	0	4%[46.1 µM]	25µM*	-3	9%[38.3 µM]
Cn1c(=O)cc(SCC(=O)N2CCCC2)c2ccccc21	16µM*	-5	-20%[46.1 µM]	?	-89*	15%[38.3 µM]
O=C(NCCN1CCCCC1)c1ccc2c(c1)OCCO2	8.9µM*	4	-5%[46.1 µM]	-10%	29	2%[38.3 µM]
COCCNC(=O)COc1ccc(C)cc1C	14µM*	7	-11%[46.1 µM]	-14%	-23	7%[38.3 µM]
Cc1nn(CC(=O)Nc2ccc3c(c2)nc(CN2CCCC2)n3C)c(=O)c2ccccc12	-3%	-4	4%[46.1 µM]	-1%	-100*	1%[38.3 µM]
Cc1cc(NC(=O)COC(=O)c2c(C)nn(-c3ccccc3)c2C)no1	-16%	10	10%[7.67 µM]	-4%	-25	-20%[38.3 µM]
O=C(CSCC(=O)NCc1ccco1)NCc1ccco1	-6%	2	-19%[46.1 µM]	?	-19	23%[38.3 µM]
NS(=O)(=O)c1cccc2c1c([N+](=O)[O-])cc1nc(O)c(O)nc12	16µM*	10	-19%[46.1 µM]	-3%	/	26%
CC(C)(Oc1ccc(Cl)cc1)C(=O)N/N=C/c1cn[nH]c1-c1ccccc1	-28%	12	?	8.9µM*	-19	57%[38.3 µM]
O=C(NCCN1CCOCC1)C1CCN(S(=O)(=O)N2CCCCC2)CC1	-9%	3	13%[46.1 µM]	?	-5	-7%[38.3 µM]
COCCCn1c(SCC(=O)OC2CCCCC2)nnc1-c1ccco1	-11%	-1	-3%[46.1 µM]	?	5	6%[38.3 µM]
COc1cc(Cl)c(C)cc1NC(=O)COC(=O)c1cc[n+]([O-])cc1	/	/	12%	16µM*	/	-6%
COc1ccc(CNC(=S)NC(C)CCc2ccccc2)cc1 (configuration not stated)	/	/	-18%	6.3µM*	/	10%
Cc1nnc(NC(=O)C2CCN(c3nnnn3-c3ccccc3)CC2)s1	-6%	5	1%[46.1 µM]	20µM*	-9	-4%[38.3 µM]
O=[N+]([O-])c1ccccc1OCc1nc(-c2cccs2)no1	/	/	4%	-12%	/	8%
O=C(CCCOc1ccc(Cl)cc1Cl)Nc1ccccn1	/	/	-16%	0%	/	14%
O=C(C1CC1c1ccccc1)N1CCN(c2cccc(Cl)c2)CC1 (configuration not stated)	-7%	14	?	20µM*	12	14%[38.3 µM]
Fc1ccc(NC(=S)N2CCCN(c3ccc(C(F)(F)F)cn3)CC2)c(F)c1	/	/	33%	-4%	/	/
Cc1ccc(N2C(=O)CC3(CC4C=CC3C4)C2=O)cc1 (configuration not stated)	-3%	-2	-10%[46.1 µM]	4%	20	7%[38.3 µM]
N#Cc1nc(-c2ccc(F)cc2)oc1NCc1cccc2c1OCO2	?	2	-60%	?	?	5%
CC1(C)OC(=O)C(=NNc2ccc(O)cc2)C(=O)O1	/	?	-7%[46.1 µM]	-9%	?	/
Cc1[nH]n(-c2ccccc2)c(=O)c1C=Nc1ccc(S(=O)(=O)Nc2nccs2)cc1	/	/	-7%	13µM*	/	1%
Cc1ccc(C(=O)OC2CCOC2=O)cc1NC(=O)c1ccco1 (configuration not stated)	3%	7	10%[46.1 µM]	11%	-1	2%[38.3 µM]
NC1(C(=O)O)C[C@@H](C(=O)O)[C@H](C(=O)O)C1	-2%	?	/	25%	/	-2%
SMILES	HPGD inh	IMPase cell inh	NPSR antag	ALDH1A1 block	PNC inhibitor	IMPase Li inh
CCC(c1nnnn1CCOC)N1CCN(C(=O)c2ccco2)CC1 (configuration not stated)	-5%	1	-1%[46.1 µM]	?	-24	-1%[38.3 µM]
CCc1nnc(NS(=O)(=O)c2ccc(N=Cc3c(C)[nH]n(-c4cccc(Cl)c4)c3=O)cc2)s1	13µM*	-7	-30%	?	?	9%
CCCN(CCC)CCNC(=O)C1CCN(Cc2nc(-c3ccc(Cl)cc3)oc2C)CC1	-12%	-1	5%[46.1 µM]	1%	-25	17%[38.3 µM]
CC(C)c1ccccc1NC(=O)c1ccco1	7%	-1	-19%[46.1 µM]	-8%	-96*	-6%[38.3 µM]
COc1ccc(C)cc1NC(=O)c1cc2c(CO)cnc(C)c2oc1=N	-2%	/	-7%	7%	36	11%
O=C(NCC1OCCc2ccccc21)c1ccco1 (configuration not stated)	-21%	-6	-1%[46.1 µM]	7.9µM*	18	27%[38.3 µM]
Oc1cc2c(cc1O)[C@H]1c3ccc(O)c(O)c3OC[C@@]1(O)C2	13µM*	6	/	-12%	/	17%
Cn1c(=O)c2c(nc(NCCc3ccccc3)n2Cc2ccc(Cl)cc2)n(C)c1=O	/	4	/	/	/	/
NC(=O)C1(N2CCCCC2)CCN(C(=O)c2ccc(-n3cnnn3)cc2)CC1	-18%	-2	1%[46.1 µM]	8%	36	-8%[38.3 µM]
CC(C)(C)C(=O)NC(=S)NNC(=O)c1sc2ccccc2c1Cl	-15%	-4	-52%	?	-112*	-3%
CSc1nc(=S)n(Cc2ccccc2)c(C)c1C(C)=O	?	/	-4%	?	-23	2%
COc1ccc(Cc2nnc(SCC(=O)c3ccc(OC)cc3)o2)cc1	-4%	11	-17%[46.1 µM]	?	-25	22%[38.3 µM]
CC1CCN(C(=O)COc2cccc3c2CCN(Cc2ccccc2)C3=O)CC1	/	/	-19%	28µM*	/	10%
Cc1nc2c(c(=O)n1CCC1=CCCCC1)c1nc3ccccc3nc1n2/N=C/c1ccco1	-20%	?	10µM*	?	29	4%[38.3 µM]
O=C(NCc1ccccc1Cl)c1cc([N+](=O)[O-])ccc1Cl	/	/	2%	0%	/	5%
O=C(CC1(O)C(=O)N(Cc2ccccc2)c2ccccc21)c1ccc2c(c1)OCO2 (configuration not stated)	-5%	3	-16%[46.1 µM]	7.1µM*	-1	8%[38.3 µM]
COc1ccc(CNCC(O)COCc2cccs2)cc1 (configuration not stated)	-1%	4	7%[46.1 µM]	-16%	16	-8%[38.3 µM]
S=c1[nH]nc(-c2cccs2)n1/N=C/c1c(Cl)cccc1Cl	/	/	-14%	16µM*	/	0%
O=C(O)CCc1ccc(-c2ccc(Br)cc2)n1Cc1ccco1	-25%	-1	-10%[46.1 µM]	?	3	-2%[38.3 µM]
Cc1cc(C)nc(SCc2nnc(SCC(=O)Nc3nc(-c4ccccc4)cs3)n2-c2ccccc2)n1	-14%	15	-11%[46.1 µM]	-10%	-5	36%[38.3 µM]
CCNc1ncc2nc(-c3ccccc3)c(=O)n(Cc3cccs3)c2n1	/	/	/	?	/	3%
